Screens deposited in PubChem BioAssay by National Center for Advancing Translational Sciences (NCATS).
HTT ATP protect: protects HTT-Q103 PC12 cells, measured by ATP | Potency, µM (series often up to 56.4 µM), for the others: cytoprotection (ATP increase), usual class: activators | actives 0.14% (n = 230,000) | AID 1471 | PC12 HTT-Q103 induced, cytoprotection, ATP luminescence, 40 h; note: potency is the fitted concentration of half-maximal effect; % of control where 0% means no effect; nearly all actives have a fitted effect of over 45% in size
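Stable PC12 Q103-GFP cells in serum-supplemented, phenol red-free DMEM; induction by tebufenozide at 100 nM final; compound dose series; cell viability quantified luminescently from ATP.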
HttQ103 aggreg: inhibitors of mutant huntingtin aggregate formation in PC12 cells; Potency, µM (series often up to 46.1 µM), inactives show at the highest dose activity change, negative = inhibition, usual class: inhibitors; AID 1688; PC12 HttQ103-GFP aggregates, Acumen cytometry, 40 h; actives 1.1% (n = 220,000); note: potency is the fitted concentration of half-maximal effect; % is set by controls: 0 for no effect and ±100 for the full control effect; nearly all actives have a fitted effect of over 60% in size
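Using laser scanning cytometry, GFP-positive aggregates were counted after lysis of PC12 cells induced with 100 nM tebufenozide to express HTT exon 1 Q103–GFP. Compounds were tested in titration.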
TR SRC2 fluor cs: Texas Red fluorescence interference in TRb-SRC2 counter-screen. TRb/SRC2 Texas Red total fluorescence interference. Potency, µM (series often up to 106 µM), without a hit: at the highest dose fluorescence change, negative = quenching. actives 0.29% (n = 280,000); active = well fitted curve in either direction with a large enough effect; inconclusive = small, poorly fitted or top-dose-only effect; note: potency is the fitted concentration of half-maximal effect; % is set by controls: 0 for no effect and ±100 for the full control effect
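Human TRβ ligand-binding domain (0.6 uM) and Texas Red SRC2 peptide (20 nM) in Tris buffer with 1 uM T3 and 5% DMSO were incubated with pinned compound for 5 hr at ambient temperature. Total fluorescence was computed as S + 2P (555/632 nm).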
FBPA coupling cs: counter-screen for Giardia aldolase inhibitors: coupling enzyme system; actives 0.67% (n = 290,000); activity change, negative = inhibition, % at 58.2 µM, hits read low; coupling enzyme system counterscreen, AmpLite Red fluorescence; AID 2472; in the data active = activity change below about -30%; note: % is set by controls: 0 for no effect and ±100 for the full control effect
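Coupling enzymes only (glyceraldehyde-3-phosphate) + compound, at 57.5 uM final, 10 min RT; add substrate/coupling/AmpLite Red mix, 20 min RT; fluorescence ex 525/em 598 nm. Actives flag coupling-system interference.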
JMJD2E inh: inhibitors of human JMJD2E histone demethylase | JMJD2E catalytic domain, FDH-coupled NADH fluorescence (FDH is formaldehyde dehydrogenase) | Potency, µM (highest dose often 57.1 µM), for inactives: top-dose activity change, negative = inhibition, actives largely listed as inhibitors | AID 2147 | actives 1.6% (n = 230,000) | B2RXH2; active = well fitted inhibition curve with a large enough effect, not every such curve was filed as active; inconclusive = small, poorly fitted or top-dose-only effect, or another doubt; inactive = no such curve, though single readings can be large or run the other way;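 note: potency is the fitted concentration of half-maximal effect; 0% = wells with enzyme and -100% = buffer wells without enzyme; nearly all actives have a fitted effect of over 50% in size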
Target sequence (B2RXH2 1-337 limits assumed): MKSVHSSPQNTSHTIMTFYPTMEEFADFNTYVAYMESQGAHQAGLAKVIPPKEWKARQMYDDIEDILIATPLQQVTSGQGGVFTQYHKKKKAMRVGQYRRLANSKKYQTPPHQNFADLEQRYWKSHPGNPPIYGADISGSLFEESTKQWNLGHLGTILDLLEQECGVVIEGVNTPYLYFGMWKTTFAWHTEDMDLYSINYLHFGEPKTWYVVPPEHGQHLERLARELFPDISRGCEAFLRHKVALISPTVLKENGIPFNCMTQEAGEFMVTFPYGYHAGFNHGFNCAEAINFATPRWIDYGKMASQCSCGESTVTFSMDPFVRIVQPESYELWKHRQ
TRb-SRC2 inh: inhibitors of human thyroid hormone receptor beta-SRC2 interaction. P10828. TRbeta-SRC2 peptide binding, fluorescence polarization; receptor liganded with 1 µM T3. Potency, µM (top dose mostly 106 µM), for the others: at the highest dose activity change, negative = inhibition, most hits filed as inhibitors. actives 0.065% (n = 280,000);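 note: potency is the fitted concentration of half-maximal effect; plate controls were bound peptide for no effect and peptide without receptor for full effect; nearly all actives have a fitted effect of over 50% in size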
Target sequence (P10828 whole entry, looked up): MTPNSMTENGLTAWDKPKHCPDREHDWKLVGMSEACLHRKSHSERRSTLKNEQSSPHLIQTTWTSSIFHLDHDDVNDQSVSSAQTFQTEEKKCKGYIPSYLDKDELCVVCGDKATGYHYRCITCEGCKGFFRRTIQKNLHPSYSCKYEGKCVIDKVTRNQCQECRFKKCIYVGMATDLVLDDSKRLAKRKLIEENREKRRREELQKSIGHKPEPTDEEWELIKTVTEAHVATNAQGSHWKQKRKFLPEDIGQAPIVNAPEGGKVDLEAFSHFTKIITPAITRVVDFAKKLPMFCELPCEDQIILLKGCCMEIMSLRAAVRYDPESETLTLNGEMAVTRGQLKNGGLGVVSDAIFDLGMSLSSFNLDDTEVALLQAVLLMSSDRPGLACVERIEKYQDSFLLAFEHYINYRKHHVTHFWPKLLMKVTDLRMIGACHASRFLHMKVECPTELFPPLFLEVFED
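Read-out is fluorescence polarization (555 nm excitation, 632 nm emission) of a Texas Red SRC2 coactivator peptide; loss of signal reflects blocked binding to human TRb ligand-binding domain in the presence of 1 uM T3.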
* = called active by the depositor; u = inconclusive; x = no result given; ! = a repeat was not active; [ ] = another dose, or the depositor's remark. The list is not random: actives were taken first. Their share in the collection is about 2%. Unless noted, calls come from the whole dose curve; as a rule, active = well fitted curve in the direction sought with a large enough effect; inconclusive = small, poorly fitted or top-dose-only effect, or another doubt; inactive = no such curve, though single readings can be large; an effect the other way counts as inactive or inconclusive.

SMILES	HTT ATP protect	HttQ103 aggreg	TR SRC2 fluor cs	FBPA coupling cs	JMJD2E inh	TRb-SRC2 inh
CC1=C/C(=N\OS(=O)(=O)c2ccccc2)C(C(C)C)=CC1=O	38.9%[0.074 µM]	37.3%[0.0738 µM]	1.6%	-70.1*	3.98µM*	-6.3%
CN(/N=C/c1cc(Cl)cc(Cl)c1O)C(=S)NC(C)(C)C	-2.8%[10 µM]	3.9%[9.22 µM]	-6.1%	2.0	31.6µM*	1.2%
N#CC(C#N)=C1C=CC=CN1/C(=C\c1ccco1)C(=O)c1ccc(Cl)cc1	u	3.55µM*	-10.1%	0.2	-11.6%	11.5%
CCc1ccccc1NC(=O)c1noc(C(C)C)c1[N+](=O)[O-]	-18.7%	7.08µM*	3.3%	0.1	-0.5%	2.7%
CC(C)(C)OC(=O)NCCCC[C@H](NC(=O)c1[nH]cnc1C(=O)Nc1ccc(Cl)cc1)C(=O)OC(C)(C)C	8.9%[10 µM]	-31.4%[9.22 µM]	-2.7%	-3.6	22.4µM*	4.2%
COc1ccc2[nH]c(=O)c(CN(CCc3ccccc3)Cc3nnnn3CC3CCCO3)cc2c1 (centres undefined)	-20.6%[10 µM]	-2.3%	-1.1%	-40.2*	u	-0.3%
COc1ccccc1Nc1nc(-c2c(C)nc3ncccn23)cs1	-11.0%[10 µM]	-4.2%[9.22 µM]	-2.0%	-1.5	15.8µM*	-0.9%
COc1ccc(OC)c(C2/C(=C(/O)c3cnn(-c4ccccc4)c3C)C(=O)C(=O)N2CCN(C)C)c1 (centres undefined)	-14.0%	10µM*	-3.2%	0.0	u	-2.1%
COc1ccccc1NS(=O)(=O)c1cc(NC(=O)c2cccs2)ccc1N1CCCC1	-3.4%[10 µM]	u	-0.9%[53 µM]	-0.1	u	-4.1%[53 µM]
Cc1cc2c(NC(=O)Nc3ccc(C(C)(C)C)cc3)cccc2nn1	26.2%[10 µM]	4.7%[9.22 µM]	5.9%	-25.0	u	-21.6%
CN(C)CCCN(C(=O)CCc1ccccc1)c1nc2c(F)cccc2s1	2.0%[10 µM]	19.4%	-0.5%	-0.3	0.1%	3.2%
CCOC(=O)c1nnn(CC(=O)N2N=C(c3ccc(Cl)cc3)CC2c2ccc(OC)cc2)c1C(=O)OCC (centres undefined)	16.8%[10 µM]	-0.8%	-8.3%	-3.8	31.6µM*	-1.2%
Cc1oc2ccc(O)c(CN3CCOCC3)c2c1C(=O)c1ccc(Cl)cc1	-46.0%	5.4%	0.3%	-40.3*	1.2%	4.6%
Cc1cc(Nc2ccc(F)cc2)n2c(nc3ccccc32)c1C#N	x	x	-3.9%	x	x	10.6%
Cc1ccc2[nH]c3c(N4CCc5ccccc5C4)ncnc3c2c1	-84.7%	3.55µM*	-1.2%	-0.5	u	4.0%
CC(=O)c1ccc(N2CCN(C(=O)Nc3ccc(C(C)C)cc3)CC2)cc1	-15.1%	-19.9%	0.0316µM*![quencher]	-4.3	-18.4%	-1.7%
COc1ccc(C2c3c(n(C)c4ccccc34)C(=O)N2CC(=O)Nc2ccccc2Cl)cc1 (centres undefined)	x	x	-2.6%	x	x	1.1%
CCN(CCCc1ccccc1)CCCc1ccccc1	-97.8%	5.9%	-1.5%	-1.6	8.91µM*	-0.1%
CCN(CC)C(=O)c1sc2c(c1C)c(=O)n(-c1ccc(C)c(C)c1)c(=O)n2Cc1cc(=O)n2c(C)cccc2n1	x	x	-2.7%	x	x	2.4%
CC(C)Cn1c(=O)c2sccc2n2c(CCCC(=O)NCCc3ccccc3)nnc12	x	x	-1.4%	x	x	1.5%
O=C(N(c1ccccc1)c1ccccc1)N(c1ccccc1)c1ccccc1	-1.8%[10 µM]	10.7%[9.22 µM]	-0.6%	6.6	-3.3%	-3.8%
COc1ccc2[nH]cc(CCNc3nc(-c4ccc(N(C)C)cc4)nc4ccccc34)c2c1	-83.3%	x	x	-5.7	x	x
CC(C)=CCC/C(C)=C/CC/C(C)=C/CC/C(C)=C/CC1=C(C)C(=O)c2ccccc2C1=O	14.3%[10 µM]	8.8%[9.22 µM]	0.9%	-33.7*	-6.8%	1.0%
COc1ccc(-c2cc(C(=O)Nc3sc4c(c3C#N)CCCC4)c3ccccc3n2)cc1	-3.2%[10 µM]	-11.8%	-5.7%	2.2	u	-0.2%
COc1c(O)c(O)cc2c1oc1c3ccccc3oc(=O)c21	-12.8%	x	-10.4%	-14.4	15.8µM*	10.4%
SMILES	HTT ATP protect	HttQ103 aggreg	TR SRC2 fluor cs	FBPA coupling cs	JMJD2E inh	TRb-SRC2 inh
O=C(NNC(=S)Nc1cccc(C(F)(F)F)c1)c1ccc(Cl)cc1Cl	4.8%[10 µM]	11.2µM*	-2.2%	5.0	-9.5%	3.7%
Cc1cccc(CCNC(=O)CCc2c(C)nc3c4c(C)cc(C)nc4nn3c2C)c1	x	x	0.3%	x	x	-3.3%
COc1ncc2nc(C)c(=O)n(CCC#N)c2n1	9.3%	x	x	3.5	x	x
CCNc1nc(NC(C)CC)nc(OC)n1 (centres undefined)	x	x	0.0%[201 µM]	x	x	-0.2%[201 µM]
Cc1ccc(C)c(CNC(=O)c2sc3ncnc(N(C)C4CCCCC4)c3c2C)c1	x	x	-23.9%	x	x	0.8%
C[C@@]12CCC(=O)C=C1CC[C@@H]1[C@@H]2[C@H](O)C[C@]2(C)[C@@H]1CC[C@]2(O)C(=O)COC(=O)CCC(=O)O	-17.5%[1.9 µM]	x	x	x	x	x
Cc1ccc2c(=O)cc(C(=O)Nc3ccc(S(=O)(=O)Nc4nc(C)cc(C)n4)cc3)oc2c1	x	x	-9.6%	x	x	0.7%
CCOC(=O)c1c(S(=O)(=O)N2CCN(c3cc(Cl)ccc3C)CC2)c(C)n(C)c1C	x	x	-6.6%	x	x	-3.6%
CCOC(=O)C1CCN(C2=C(NS(=O)(=O)c3ccc(Br)cc3)C(=O)c3ccccc3C2=O)CC1	x	x	x	-33.4*	x	x
O=C(NCCc1ccc(Cl)cc1)Nc1cccc(Cl)c1	-83.1%	8.91µM*	-2.0%	-2.6	3.8%	5.3%
Cc1ccc(NC(=O)c2ccc(NCCCN3CCOCC3)c([N+](=O)[O-])c2)cc1Cl	26.5%[10 µM]	25.1µM*	-3.7%	2.8	3.8%	5.0%
O=C(N/N=C/c1ccccc1)c1cc(=O)[nH]c2ccccc12	-18.7%[10 µM]	1.6%	-6.8%	2.2	-17.1%	0.8%
COc1ccc(CNc2nc(-c3ccco3)nn2S(=O)(=O)c2ccc3ccccc3c2)cc1OC	x	x	1.2%	x	x	-1.4%
CO/N=C1\C[C@]2(C[C@@H]3C[C@@H](C/C=C(\C)C[C@@H](C)/C=C/C=C4\CO[C@@H]5[C@H](O)C(C)=C[C@@H](C(=O)O3)[C@]45O)O2)O[C@H](/C(C)=C/C(C)C)[C@H]1C	x	x	-0.1%[201 µM]	x	x	7.0%[201 µM]
COC(=O)CCC(=O)OC1(C)C(=O)C=C2C=C(c3ccc(C#N)cc3)OC=C2C1=O (centres undefined)	1.9%	x	-1.2%	1.2	-1.5%	13.4%
COc1cc(/C=N/n2c(-c3n[nH]c4c3CCC4)n[nH]c2=S)cc(OC)c1O	5.0%[10 µM]	-18.4%[9.22 µM]	-6.2%	-3.1	-9.2%	5.2%
CC(C)CCSc1nc(N)c(C#N)cc1C#N	-28.0%[10 µM]	22.4µM*	-2.7%	-1.6	u	-2.2%
O=C(CSc1nnc(-c2ccncc2)n1-c1ccccc1)Nc1ccc(Br)cc1	x	x	-10.2%	x	x	-0.7%
CCOC(=O)Cc1nnc2c(Nc3ccc(Cl)cc3)nc3nonc3n12	7.5%[10 µM]	17.8µM*	-0.5%	0.6	-7.9%	1.8%
c1cc(CN2CCCNCCNCCCNCC2)ccc1CN1CCCNCCNCCCNCC1	x	x	0.7%	-2.4	x	1.0%
O=P(O)(O)CP(=O)(O)O	-1.1%[10 µM]	-4.0%	10.9%	3.5	0.355µM*	u
